# Gal4-VP16 FLuc: VP16 counterscreen qHTS for inhibitors of ROR gamma transcriptional activity | Drosophila S2 Gal4-VP16 UAS-luciferase, luminescence, 20 h | 310,000 compounds, 3.5% hits | Potency, µM (top dose mostly 53.6 µM), usual class: inhibitors | AID 2546, 2010;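 note: Gal4-VP16 expression switched on by copper sulfate through the metallothionein promoter; nearly all actives have a fitted effect of over 50% in size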
# CtBP-E1A inh: qHTS Assay for Inhibitors of the CtBP/E1A Interaction | activity change, % (no concentration beside the values) | AlphaScreen GST-E1A/His-CtBP binding, 1536-well; stronger effect = lower value | 340,000 compounds, 0.49% hits; in the data active = activity change below about -65%; inconclusive = mostly about -30% to -63%
#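 Steps: dispense buffer (Tris pH 8.0, NaCl 300 mM, TCEP 1 mM, BSA, Tween 20); add 5X protein mix (GST-E1A, His-CtBP, 125 nM each); pin 23 nL compound; 2 h at 37 °C, dark; add 5X beads (50 ug/mL); 1 h; read.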
# Six1-Eya2 blk: qHTS Assay for Inhibitors of the Six1/Eya2 Interaction; Homeobox protein SIX1 (Homo sapiens) + Protein phosphatase EYA2 (Homo sapiens), …; AlphaScreen GST-Six1/His-Eya2 binding, biochemical; stronger effect = lower value; activity change, % (no concentration beside the values); 360,000 compounds, 0.56% hits; in the data active = activity change below about -65%; inconclusive = mostly about -30% to -63%
#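 Compounds are tested against tagged Six1 and Eya2 proteins bridged by glutathione donor and nickel acceptor beads; after a one-hour incubation at 37 °C without light, AlphaScreen emission is recorded.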
# PKM2 activator: qHTS Assay for Activators of Human Muscle isoform 2 Pyruvate Kinase. Pyruvate kinase PKM (Homo sapiens), P14618. purified PKM2, Kinase-Glo ATP luminescence, activation; response scale: 0% is enzyme alone, no compound. Potency, µM (doses to about 57.5 µM), hits mostly activators. 260,000 compounds, 0.34% hits. AID 1631, 2009; note: nearly all actives have a fitted effect of over 55% in size
# Target sequence (P14618 whole entry, looked up, canonical isoform): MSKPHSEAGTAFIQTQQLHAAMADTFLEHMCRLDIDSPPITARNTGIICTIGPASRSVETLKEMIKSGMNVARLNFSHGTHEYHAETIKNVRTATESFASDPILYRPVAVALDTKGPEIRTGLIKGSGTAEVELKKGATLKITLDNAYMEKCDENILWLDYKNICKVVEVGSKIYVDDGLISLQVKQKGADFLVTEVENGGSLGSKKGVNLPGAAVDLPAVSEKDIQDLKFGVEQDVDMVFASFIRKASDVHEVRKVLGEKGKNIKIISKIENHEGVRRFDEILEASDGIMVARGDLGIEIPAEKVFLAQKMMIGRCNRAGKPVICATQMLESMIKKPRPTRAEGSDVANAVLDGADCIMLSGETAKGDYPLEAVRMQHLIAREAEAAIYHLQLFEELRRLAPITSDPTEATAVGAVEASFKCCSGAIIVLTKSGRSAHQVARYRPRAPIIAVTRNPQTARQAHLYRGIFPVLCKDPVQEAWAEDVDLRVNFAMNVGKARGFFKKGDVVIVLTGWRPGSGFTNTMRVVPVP
#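 ATP formation by purified human PK-M2, quantified via coupled luciferase luminescence after 1 h at room temperature with 0.1 mM ADP and 0.5 mM PEP final.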
# RORg inh: qHTS for inhibitors of ROR gamma transcriptional activity. Drosophila S2 Gal4-RORgamma UAS-luciferase reporter, 20 h. Potency, µM (highest dose often 53.6 µM), actives largely listed as inhibitors. 310,000 compounds, 5.4% hits; note: nearly all actives have a fitted effect of over 60% in size
#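 Drosophila Schneider cells stably carrying a metallothionein-driven Gal4 DBD–ROR gamma fusion and a UAS-Photinus luciferase reporter were exposed to compound for 1 hr, then induced with copper sulfate (700 uM final) for 20 hr at ambient temperature before luminescence reading.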
# Hits are given with their value; i = inactive; ? = inconclusive; nt = no result shown; [ ] = another dose, or the depositor's remark. Rows were chosen to be rich in hits. Some 5.6% of all compounds tested hit in one or more screens of this group. Unless noted, calls come from the whole dose curve; as a rule, active = well fitted curve in the direction sought with a large enough effect; inconclusive = small, poorly fitted or top-dose-only effect, or another doubt; inactive = no such curve, though single readings can be large; an effect the other way counts as inactive or inconclusive.
SMILES,Gal4-VP16 FLuc,CtBP-E1A inh,Six1-Eya2 blk,PKM2 activator,RORg inh
CC(C)Oc1ccccc1NC(=O)CSc1nc2ccccc2c(=O)n1C,i,nt,i,i,?
Cc1cc(C)c(OCC(=O)Nc2ccc(S(=O)(=O)N3CCOCC3)cc2)c(C)c1,?,i,i,i,11.2µM
Cc1cc(-c2ccc(S(=O)(=O)N3CCN(c4cccc(C)c4C)CC3)s2)on1,i,nt,i,i,i
S=C(NCCc1ccccc1)Nc1cccc2cnccc12,4.5µM,i,i,i,5µM
C/C(=N/NC(=O)c1cnccn1)c1ccncc1,i,i,i,i,i
CCNC(=S)NS(=O)(=O)c1ccccc1,i,i,i,i,?
COc1ccc(CCNC(=O)C2CC(O)CN2S(=O)(=O)c2ccc(Cl)cc2)cc1OC (stereo not drawn),nt,i,i,nt,nt
COc1ccccc1C(=O)NCc1ccccn1,i,nt,i,i,8.9µM
NC1=NC(=O)C(c2ccccc2)(c2ccccc2)S1,nt,i,i,nt,nt
Cc1ccc(C2C3=C(CC(C)(C)CC3=O)NC3=C2C(=O)c2ccccc23)cc1 (stereo not drawn),?,?,?,i,i
CCN(CC)c1ccc(/C=N/O)cc1,i,i,i,i,i
CCOc1ccc(N/C=C/C(=O)c2ccc3ccccc3c2)c([N+](=O)[O-])c1,i,i,i,i,i
CCCCCCn1nc(C(=O)Nc2nc3c(s2)CCCC3)c2ccccc2c1=O,i,i,i,i,10µM
O=c1c(O)c(-c2ccccc2)oc2ccccc12,7.1µM,i,i,nt,4µM
CCOC(=O)C1=C(COC(=O)c2ccc(Cl)nc2)NC(=O)NC1C (stereo not drawn),nt,i,i,nt,nt
COc1cccc(-c2ccc3ncnc(Nc4ccccc4)c3c2)c1,i,nt,nt,nt,i
COc1ccccc1NC(=O)CSc1nc2n[nH]c(C)c2c(=N)n1-c1ccccc1Cl,i,-69,?,i,?
COc1ccccc1CN1CC(C(=O)N(C)Cc2[nH]c3ccccc3c2C)CCC1=O (stereo not drawn),i,i,i,i,i
O=C(Nc1nc(-c2cccc3ccccc23)cs1)c1cnccn1,?,i,i,i,14.1µM
O=C(O)CCc1ccc(-c2ccc(Cl)cc2)n1NC(=O)c1ccc(O)cc1,i,nt,i,i,i
COc1nc(C)ccc1-c1noc(-c2cccnc2)n1,i,i,i,i,14.1µM
CC1(C)C(=O)C=C[C@@]2(C)C1C=C[C@@]1(C)C2CC[C@@]2(C)C(c3ccoc3)OC(=O)C3OC312 (stereo partly drawn),i,nt,nt,nt,7.08µM
CC(C)Cc1nnc(NC(=O)c2ccc3c(=O)n4c(nc3c2)CCC4)s1,i,?,i,i,i
Cn1c2ccccc2c2ncn(Cc3ccc(F)cc3)c(=O)c21,i,i,i,i,i
COc1ccc(-c2noc(CCCC(=O)Nc3cccnc3)n2)cc1OC,i,i,i,i,i
SMILES,Gal4-VP16 FLuc,CtBP-E1A inh,Six1-Eya2 blk,PKM2 activator,RORg inh
COc1ccc(C2CC(=O)N(C)c3ccccc3S2)cc1OC (stereo not drawn),?,i,i,i,7.9µM
COc1ccc(-c2nc3oc4cc(OC)ccc4c(=O)c3c(=O)n2Cc2ccco2)cc1,i[0.365 µM],i,i,?,i
COc1ccc(S(=O)(=O)N2CCCC(N(C)CCc3ccccc3)C2)cc1OC (stereo not drawn),i,i,i,i,i
CCOc1ccccc1CNC(=O)c1ccc(NC(=O)C2=CSCCO2)cc1,i,nt,i,nt,?
O=c1oc2c(CN3CCOCC3)c(O)ccc2c2c1CCCC2,i,i,i,i,i
COc1ccc(N2C(=O)CC(N(CCc3ccc(OC)c(OC)c3)C(=S)Nc3ccccc3)C2=O)cc1 (stereo not drawn),0.79µM,i,i,i,?
Cc1c(C(=O)Nc2ccccc2)cn2c(nc3ccccc32)c1C#N,?,i,i,i,i
COc1ccc(CN(N=O)C2CC(=O)N(c3ccc(OC)cc3)C2=O)cc1 (stereo not drawn),14µM,i,i,i,?
Nc1nnc(COc2ccc(Br)cc2Br)s1,i,i,i,i,i
Oc1c(N=NC(=S)Nc2ccccc2F)c2ccccc2n1Cc1ccc(F)cc1,3.55µM,i,i,i,2.82µM
Cc1cccc(C)c1NC(=O)CN(C)C(=O)c1cccc(NS(=O)(=O)c2ccccc2)c1,nt,i,i,nt,nt
CCc1nnc(NC(=O)c2cc(-c3ccccc3)nn2-c2ccccc2)s1,?,i,i,i,10µM
Cc1cc(/C=C2/C(=O)NN(c3ccccc3)C2=O)c(C)n1-c1cccc(O)c1,16µM,i,i,i,?
COc1cccc(-c2ccc(NC(=O)C3CCCN(Cc4nccn4C)C3)cc2)c1 (stereo not drawn),?,i,i,i,5.01µM
Cc1ccnc(NS(=O)(=O)c2ccc(NC(=O)c3ccc(S(=O)(=O)N4CCCC4)cc3)cc2)n1,i,i,i,i,i
CCC(=O)NC(=S)Nc1ccc(-c2nc3ccccc3s2)cc1,?,i,i,i,1.6µM
C/C(=N\NC(=S)Nc1ccc(F)cc1)c1ccc2c(c1)OCCO2,4µM,i,?,i,1.3µM
C[C@@H]1C(=O)N(S(=O)(=O)c2ccc([N+](=O)[O-])cc2)[C@H]1c1ccc(F)cc1,i,nt,nt,nt,i
CCOC(=O)c1sc(NC(=O)c2ccc(S(=O)(=O)N(C)C)cc2)nc1C,i,i,?,i,0.25µM
Cc1ccsc1/C=N\NC(=O)CC(=O)NCc1ccccc1,i,nt,i,i,i
Cc1c(CCC(=O)N2CCC[C@H]2C(=O)O)c(=O)oc2cc3oc4c(c3cc12)CCCC4,?,i,i,i,1.26µM
C[n+]1c(-c2ccccc2)cc2c(=Cc3ccccc3)c3ccccc3n21,nt,i,?,nt,nt
Cc1cccn2cc(-c3ccc(Cl)cc3)nc12,?,nt,i,i,5.62µM
COc1ccc(-c2csc(NC(=O)Cc3cccc4ccccc34)c2C(=O)O)cc1,i,-67.1,-67.4,i,i
CC(=O)Oc1ccc2c(c1)OC(c1ccccc1)CC21CC(C)(C)NC(=S)N1 (stereo not drawn),?,i,i,i,10µM
Oc1cccc(-c2nc3ccccc3s2)c1,10µM,i,i,i,?
CC(=O)c1cccc(NC(=O)/C=C/c2ccc([N+](=O)[O-])s2)c1,4.47µM,i,i,i,10µM
O=C1C=C(c2cccc(Br)c2)C[C@@H](c2ccc3c(c2)OCO3)C1,nt,i,i,nt,nt
CCOC(=O)c1nc(NNC(=O)c2ccc([N+](=O)[O-])cc2)sc1C,6.3µM,i,i,i,?
C/C(=N\Nc1ccccn1)c1ccc(C(C)C)cc1,11.2µM,i,i,i,3.98µM
